From PubChem BioAssay (NCI)
This is part of a sample that, as a whole, favours compounds with a hit. Of some 83,000 tested, about 20% had one in any assay.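 Treatment: one concentration, 48 hours, 96-well format. Scoring: percent growth, with anything below 10 considered active.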 Values without a mark were called inactive. The source made the active and inactive calls.

Tested on: COLO 205 colon
Experiment: NCI-60 one-dose screen, 48 h (100 = growth as untreated, 0 = no growth, -100 = all killed)
Details: 10 µM unless noted
Method: Cells are grown in 96 well plates and exposed to the test compound for 48 hours. Compounds are tested at a single concentration, which is 10^-5 M for most compounds. The reported endpoint is percent growth (GI% or GIPRCNT), where numbers from 0 - 100% represent growth inhibition, and numbers from -100% - 0 represent cell death. For example, a value of 40 represents 60% growth inhibition. A value of 0 means no net growth occurred over the course of the experiment. A value of -40 indicates 40% of cells at the beginning of the experiment died by the end of the experiment. A value of -100 means all cells are dead at the end of the experiment.
NCI-60 Human Tumor Cell Lines Screen was performed using the standard one-dose NCI protocol, which is described in more detail at https://dtp.cancer.gov/discovery_development/nci-60/default.htm.
Compounds with GIPRCNT values below 10 were considered active. Activity score was based on GIPRCNT using the following formula: […]
Score is 0 for GIPRCNT values of 100 or above, 50 for GIPRCNT values of 0, and 100 for GIPRCNT values of -100.

Compound	growth
O=S(=O)(Nc1cc(Br)c(O)c2ccccc12)c1ccc(F)cc1	93.2%
COc1cc(OC)c2sc(-c3ccc(-n4cncc4-c4ccc(OC)c(OC)c4)cc3)nc2c1	48.3%
O=C(COc1ccc(-c2nc3ccccc3[nH]2)cc1)N=Nc1c(O)[nH]c2ccc(Cl)cc12	53.3%
CN1CCN(C(=O)c2ccc(NC(=O)Nc3ccc(-c4nc(N5CCOCC5)c5cccn5n4)cc3)cc2)CC1	-11.4% (active)
C=C1C(=O)O[C@H]2[C@H]1CC/C(COC(=O)NCc1cc[nH]c1)=C\CC[C@@]1(C)O[C@@H]21	31.2%
Cc1ccc2c(n1)C(=O)c1[nH]c3ccccc3c1C2=O	23.9%
CCCCCC(=O)OCC(=O)O[C@@H]1C[C@]2(C(C)C)O[C@@]1(C)[C@@H]1CC[C@@H](C)[C@H]1[C@@H]2OC(=O)/C=C/c1ccccc1	73.9%
CCOC(=O)C1=C(NC)OCC1=O	112%
CC(=O)n1nc(C(=O)OC(C)C)c2cc(C)c(C)cc21	102%
C=C(C)[C@@H]1CC[C@]2(C(=O)NCCNCCN)CC[C@]3(C)[C@H](CC[C@@H]4[C@@]5(C)C/C(=C/c6ccncc6)C(=O)C(C)(C)[C@@H]5CC[C@]43C)[C@@H]12	88.9%
N#C/C(=C\c1ccc(Br)cc1)n1nnc2ccc(F)cc21	-12.9% (active)
C#Cc1ccc(NC(=O)c2ccc(/C=C/C(=O)c3nccn3C)cc2)cc1	-53.7% (active)
COC(=O)c1ccc2c(c1)C(=O)c1c-2n(CCCN)c(=O)c2cc([N+](=O)[O-])ccc12	-100% (active)
N#Cc1nc(-c2ccccc2)oc1S(=O)(=O)N1CCOCC1	0.0605% (active)
CN[C@]12CC3(C=CC(=O)C=C3)O[C@@]1(Cc1ccc(OC)cc1)N(C)C(=O)N2	19%
COC(=O)/C=C1/SC(=Nc2ccc(C)cc2)N(CCc2c[nH]c3ccc(O)cc23)C1=O	108%
COc1cnc2c(c1)C(=O)c1c-2n(CCCNCCO)c(=O)c2ccncc12	-15.7% (active)
O=Nc1c(-c2c(O)[nH]c3ncccc23)[nH]c2ccccc12	108%
Cc1cc2c(O)c(-c3cc(Cl)ccc3Cl)c3sc(=O)oc3c2cc1C	112%
CCOC(=O)c1c(NC(=O)c2ccc(C(C)C)cc2)sc2c(CN(C)C)c(O)ccc12	-24.5% (active)

Compound	growth
CN(Cc1ccc(C(F)(F)F)cc1)CC(O)C(=O)Nc1ccc(Cl)cc1 (stereo not given)	-68.6% (active)
CCOC(=O)c1[nH]c(=O)c2c(C)nc(-c3ccccc3)cc2c1O	117%
CN(CCn1sc(=O)n(Cc2ccccc2)c1=O)Cc1ccc2c(Cl)cc(Cl)c(O)c2n1	93.7%
CC(C)(C)[Si](C)(C)O[C@H]1C(=O)C=CN2CC=C[C@@H]12	122% [100 µM]
Fc1ccc2[nH]cc(-c3nonc3-c3c[nH]c4ccc(Br)cc34)c2c1	-45.5% (active)
O=C(/C=C/c1ccc(Cl)cc1)c1cccc(Nc2nc(Nc3ccccc3)nc(Nc3ccccc3)n2)c1	93.1%
CCCC(=O)NC(c1ccc2c(c1)OCO2)c1ccc2cccnc2c1O (stereo not given)	8.58% (active)
COC(C(=O)[C@@H](O)[C@@H](C)O)[C@@H]1Cc2cc3cc(O[C@H]4C[C@@H](O[C@H]5C[C@@H](O)[C@H](O)C(C)O5)[C@H](O)C(C)O4)cc(O)c3c(O)c2C(=O)[C@H]1O[C@H]1C[C@@H](O[C@H]2C[C@@H](O[C@H]3C[C@@H](OC)[C@H](O)C(C)O3)[C@@H](O)C(C)O2)[C@H](O)C(C)O1 (stereo not given in full)	31.2%
CC1Cc2c(Cl)ncnc2N(C)c2ccc(F)cc21 (stereo not given)	92.5%
OCCOCCN(Cc1ccccn1)Cc1cc(I)cc(I)c1O	107%
Cc1cc2c(O)c(-c3cccc(Cl)c3)c3sc(=O)oc3c2cc1C	115%
CCOC(=O)CNP(=O)(OC[C@@H](Cc1ccccc1)NC(=O)c1cc2ccccc2s1)Oc1ccccc1 (stereo not given in full)	87.2%
COc1ccc(C2c3sc4c(F)cccc4c3Oc3nc[nH]c(=O)c32)cc1 (stereo not given)	108%
N#Cc1c(-c2ccccc2)cc(-c2ccccc2)n(CCCCCC(=O)Nc2ccccc2N)c1=O	84%
CN(C)CCCn1c2c(c3ncccc3c1=O)C(=O)c1ccccc1-2	20.4%
Nc1nc(=S)c2ncn(C3OC(COP(=O)(O)O)C(O)C3O)c2[nH]1 (stereo not given)	24.7%
COc1ccc(-c2csc(NC(=O)CSc3nc(-c4ccccc4)cc(=O)[nH]3)n2)cc1	56.6%
Cc1cccnc1NC(=S)Nc1ncccc1C	116%
COc1cc(CNC(=O)/C=C/C=C/c2ccc3c(c2)OCO3)ccc1OCc1cn(-c2ccc(C)c(C)c2)nn1	80.5%
CCn1c(=S)[nH]c2c(=O)n(C)c(=O)n(C)c21	116%
